Reference: PubChem BioAssay (EPA / NIEHS)
Records with an inconclusive call do not appear. Where a structure was tested more than once in an assay, its records may differ in their call. Active and inactive are the calls of the source. Rule for the calls: active = hit-call score of the fitted dose curve at least 0.9, where 1 is the maximum; inconclusive = response in the unintended direction; inactive = score below 0.9.

Test: TOX21_p53_BLA_p4_viability: Viability Assessment in the Tox21 HCT-116 p53 Agonism Beta-lactamase Assay, Phase 4 (AID 2283597);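 note: hits lower the luminescence signal meaning cytotoxicity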
Source text: TOX21_p53_BLA_p4 is a cell-based, single-readout assay that uses HCT116, a human intestinal cell line, […] in a 1536-well plate.TOX21_p53_BLA_p4_viability is an assay readout measuring cellular ATP content and detected with CellTiter-Glo Luciferase-coupled ATP quantitation.TOX21_p53_BLA_p4_viability used a type of viability reporter where loss-of-signal activity can be used to understand changes in the cell viability. Furthermore, this assay endpoint can be referred to as a secondary readout, because this assay has produced multiple assay endpoints where this one serves a viability function. To generalize the intended target to other relatable targets, this assay endpoint is annotated to the cell cycle intended target family, where the subfamily is cytotoxicity.
Thawing Method: Place 14 mL of pre-warmed thaw medium into a 15 mL of conical tub. Remove the vial of cells to be thawed from liquid nitrogen and thaw rapidly by placing at 37C in a water bath with gentle agitation for 1-2 minutes. Decontaminate the vial by wiping with 70% ethanol before opening in a biological safety cabinet. Transfer the vial contents drop-wise into 14 mL of thaw medium in a sterile 15-mL conical tub. Centrifuge cells at 900 rpm for 4 minutes and resuspend in thaw medium. Transfer contents to the T75 tissue culture flask containing Thaw Medium and place flask in a humidified 37C/5% CO2 incubator. Switch to growth medium at first passage.Propagation Method: Aspirate medium, rinse once in DPBS, add 0.25% Trypsin/EDTA and swirl to coat the cell evenly. Add an equal volume of Growth Medium to inactivate Trypsin after 2-3 minutes incubation at 37C. Centrifuge cells at 900 rpm for 4 minutes and resuspend in growth medium. Cell should be passage or fed at least twice a week.Assay Protocol: Harvest cells from culture in growth medium and resuspend in assay medium. 2.2 Dispense 4000 cells/5 uL/well into 1536-well black/clear bottom plates using a Multidrop dispenser. After the cells were incubated at 37C for 5 hours, 23 nL of compounds dissolved in DMSO were transferred to the assay plate by a PinTool resulting in a 217-fold dilution. Incubate the plates for 16 hours at 37C, 5% CO2. Add 1 uL of 6X LiveBLAzer FRET B/G (CCF4-AM) Substrate Mixture to each well using a BioRAPTR dispenser and incubate the plates at room temperature for 2 hours. Measure fluorescence intensity at 460 and 530 nm emission and 405 nm excitation by an Envision detector. Data is expressed as the ratio of 460nm/530nm emissions. Add 4 uL of Cell-titer Glo to each well using BioRAPTR and incubate the plates at room temperature for […]. For cell viability readout that measures cytotoxicity, 4 ul/well of CellTiter-Glo reagent was added into the assay plates using a Flying Reagent Dispenser. After 30 min incubation at room temperature, the luminescence intensity in the plates was measured using a ViewLux plate reader.

Q: With CCCC1COC(Cn2cncn2)(c2ccc(Cl)cc2Cl)O1 (stereo not given) as the compound, how does the outcome read?
A: inactive

Q: With Cc1ccc(-c2c(Cl)nc(C#N)n2S(=O)(=O)N(C)C)cc1 as the compound, how does the AC50 read?
A: 71.9 µM (active)

Q: Which outcome does the source give for O=C(O)c1nc(Cl)ccc1Cl here?
A: inactive

Q: For CNC(=S)S, which outcome is on record?
A: inactive

Q: For CCOP(=S)(OCC)SCn1c(=O)oc2cc(Cl)ccc21, which outcome is on record?
A: inactive

Q: For Oc1ccccc1-c1ccccc1, which outcome is on record?
A: inactive

Q: For C=CCC1=C(C)[C@@H](OC(=O)[C@@H]2[C@@H](C=C(C)C)C2(C)C)CC1=O, which outcome is on record?
A: inactive

Q: With COc1ccc(C(c2ccc(OC)cc2)C(Cl)(Cl)Cl)cc1 as the compound, how does the outcome read?
A: inactive

Q: For O=C(O)COc1nc(Cl)c(Cl)cc1Cl, which outcome is on record?
A: inactive

Q: With CC(Oc1ccc(Cl)cc1Cl)C(=O)O (stereo not given) as the compound, how does the outcome read?
A: inactive

Q: Which AC50 does the source give for N#CC(CCc1ccc(Cl)cc1)(Cn1cncn1)c1ccccc1 (stereo not given) here?
A: 39.1 µM (active)

Q: Which outcome does the source give for CCON=C(CC)C1=C(O)CC(c2c(C)cc(C)cc2C)CC1=O (stereo not given) here?
A: inactive

Q: For CCNc1nc(Cl)nc(NCC)n1, which outcome is on record?
A: inactive

Q: With CCOC(=O)C(Cl)Cc1cc(-n2nc(C)n(C(F)F)c2=O)c(F)cc1Cl (stereo not given) as the compound, how does the outcome read?
A: inactive

Q: Which outcome does the source give for CCCCC(CC)COC(=O)c1ccccc1C(=O)OCC(CC)CCCC (stereo not given) here?
A: inactive

Q: With CCCCNC(=O)OCC#CI as the compound, how does the outcome read?
A: inactive

Q: And the AC50?
A: 35.9 µM (active)

Q: For CC1=C(C(=O)Nc2ccccc2)SCCO1, which outcome is on record?
A: inactive

Q: Which outcome does the source give for C=CCC1=C(C)C(OC(=O)C2C(C=C(C)C)C2(C)C)CC1=O (stereo not given) here?
A: inactive

Q: Which results are given for C#CCOS(=O)OC1CCCCC1Oc1ccc(C(C)(C)C)cc1 (stereo not given)?
A: AC50: 70.4 µM (active); outcome: inactive

Q: Which outcome does the source give for CCCCNC(=O)n1c(NC(=O)OC)nc2ccccc21 here?
A: inactive

Q: Which outcome does the source give for CON(C)C(=O)Nc1ccc(Cl)c(Cl)c1 here?
A: inactive

Q: For C=CC1(C)OC(=O)N(c2cc(Cl)cc(Cl)c2)C1=O (stereo not given), which outcome is on record?
A: inactive

Q: For CC1COC(Cn2cncn2)(c2ccc(Oc3ccc(Cl)cc3)cc2Cl)O1 (stereo not given), which AC50 is on record?
A: 71.1 µM (active)

Q: With CC(C)Oc1cc(-n2nc(C(C)(C)C)oc2=O)c(Cl)cc1Cl as the compound, how does the outcome read?
A: inactive

Q: And the AC50?
A: 27.7 µM (active)

Q: With COC(=O)C(C)Oc1ccc(Oc2ccc(Cl)cc2Cl)cc1 (stereo not given) as the compound, how does the outcome read?
A: inactive

Q: Which outcome does the source give for CO/C=C(/C(=O)OC)c1ccccc1Oc1cc(Oc2ccccc2C#N)ncn1 here?
A: inactive

Q: With N#Cc1nn(-c2c(Cl)cc(C(F)(F)F)cc2Cl)c(N)c1S(=O)C(F)(F)F (stereo not given) as the compound, how does the outcome read?
A: inactive

Q: With O=C(Nc1ccccc1)Nc1ccnc(Cl)c1 as the compound, how does the outcome read?
A: inactive

Q: Which outcome does the source give for COC(=O)c1ccccc1C(=O)OC here?
A: inactive

Q: For COC(=O)N(OC)c1ccccc1COc1ccn(-c2ccc(Cl)cc2)n1, which outcome is on record?
A: inactive

Q: For Fc1ccc(Oc2ccnc3cc(Cl)cc(Cl)c23)cc1, which outcome is on record?
A: inactive

Q: Which outcome does the source give for OC(c1ccc(Cl)cc1)(c1cncnc1)c1ccccc1Cl (stereo not given) here?
A: inactive

Q: For CNC(=O)ON=CC(C)(C)SC, which outcome is on record?
A: inactive

Q: With CCc1nn(C)c(C(=O)NCc2ccc(C(C)(C)C)cc2)c1Cl as the compound, how does the AC50 read?
A: 46.1 µM (active)

Q: With CC(C)C1(C)N=C(c2nc3ccccc3cc2C(=O)O)NC1=O (stereo not given) as the compound, how does the outcome read?
A: inactive

Q: For Cc1c(F)c(F)c(COC(=O)C2C(/C=C(\Cl)C(F)(F)F)C2(C)C)c(F)c1F (stereo not given), which outcome is on record?
A: inactive

Q: With CCOC(=O)CC(SP(=S)(OC)OC)C(=O)OCC (stereo not given) as the compound, how does the outcome read?
A: inactive
